Laboratory results from PubChem BioAssay.
The source made the active and inactive calls.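 The calls were made as follows, unless noted: active = visually confirmed hit in the image check and inhibition above 20%; inconclusive = visually confirmed hit but inhibition not above 20%; inactive = no visual hit in the image check.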

Experiment: inhibitors of TNFa-induced NFkB p65 translocation, primary screen, imaging, HUVEC, MLSMR starter and 10KST1 sets (AID 438;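 active = inhibition above 20% together with a positive visual image hit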;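 also: compound added about 3h40 before a 20 min TNFalpha stimulation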;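 as to inhibition: signal is the nuclear over cytoplasmic p65 intensity ratio per well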)
Settings: HUVEC TNFa-induced p65 nuclear translocation; cell count: measured here: nuclei count (cytotoxicity indicator), at 2.08 µM; inhibition: at 2 µM, stronger effect = higher value, 0% TNFa-plus-vehicle, 100% no-TNFa wells

Compound | cell count | inhibition
Cc1cc(C)n(S(=O)(=O)/C=C/c2ccccc2)n1 | 395 | -10.4% (inactive)
N#Cc1nc(-c2ccc(F)cc2)oc1N1CCCC1 | 706 | -7.6% (inactive)
CCOC(=O)c1[nH]c2ccc(C)cc2c1N=CN(CC)CC | 681 | -16.8% (inactive)
Cn1c(NCCCO)nc2c1c(=O)n(Cc1ccccc1F)c(=O)n2C | 691 | -14.5% (inactive)
C=CCOc1ccc(/C(O)=C2/C(=O)C(=O)N(CCCN3CCOCC3)C2c2ccc(OC)cc2)cc1 (stereo not given) | 409 | -10.2% (inactive)
CCOc1ccc2c(c1)n([O-])c1c([n+]2=O)CCCC1 | 345 | 6.9% (inactive)
CCCC(=O)N1CCc2[nH]c3ccccc3c2C1 | 502 | 4.2% (inactive)
CCN(CC)c1nc(N2CCOCC2)c(C#N)c2c1CN(C)CC2 | 580 | -9.1% (inactive)
CN1C(=O)C2(c3ccccc31)C1CCCC=C1C(C#N)=C(N)C2(C#N)C#N (stereo not given) | 391 | -7% (inactive)
Cc1sc(-n2c(C)ccc2C)c(C#N)c1C | 411 | -2% (inactive)
CCN(CC)CCN1C(=O)C(O)=C(C(C)=O)C1c1ccc(OC)c(OC)c1 (stereo not given) | 466 | 0.4% (inactive)
CCOC(=O)C(C(=O)OCC)N(C#N)c1nc(SC)nc(N(C)C)n1 | 607 | -2.8% (inactive)
CCSc1nnc(NC(=O)C(C)(C(F)(F)F)C(F)(F)F)s1 | 664 | -10.9% (inactive)
CC(C)=CCC(C)(C)CNC(=O)NC1CCCCC1 | 577 | -4.2% (inactive)
CCCOC(=O)CSC1=C(C#N)C(c2ccc3c(c2)OCO3)CC(=O)N1 (stereo not given) | 674 | -6.1% (inactive)
COc1ccc(N2CC(=O)N(c3ccc(OC)c(OC)c3)CC2=O)cc1OC | 400 | -5.7% (inactive)
CCCCCCOc1ccc(C(=O)n2cnc(N)n2)cc1 | 664 | -4.5% (inactive)
CCSc1nc2sc3c(c2c2nnc(SCC(=O)NCc4ccco4)n12)CCCC3 | 550 | -5.1% (inactive)
C=CCc1cccc(CNc2nc3ccccc3n2C(C)C)c1O | 653 | 4.4% (inactive)
O=C(Nc1ccc(N2CCN(C(=O)c3ccccc3)CC2)c(Cl)c1)c1ccc(Br)o1 | 435 | -6.8% (inactive)

Compound | cell count | inhibition
COc1ccc(NC(=O)c2c(C)cc(=O)oc2C)c(OC)c1 | 631 | 3.2% (inactive)
Cc1c(C)[n+](=O)c2c(n1[O-])CCC2 | 529 | -2% (inactive)
COC(=O)CCc1c(C)[nH]c(=S)[nH]c1=O | 364 | -0.7% (inactive)
CCOC(=O)C1=C(N)n2c(s/c(=C\c3cccnc3)c2=O)=C(C(=O)OC)C1c1cccnc1 (stereo not given) | 326 | -14.1% (inactive)
COc1ccc(CNc2oc(COc3ccc(Cl)cc3)nc2C#N)cc1 | 484 | 5.8% (inactive)
CC1(C)Cc2[nH]c(=O)c(C#N)cc2CS1 | 595 | -11.1% (inactive)
COc1ccccc1C1CC(c2ccc(Cl)cc2)Nc2nc(N)nn21 (stereo not given) | 404 | 0% (inactive)
CCOC(=O)C(C)Oc1ccc2c(C)cc(=O)oc2c1C(C)=O (stereo not given) | 708 | 3.9% (inactive)
CCC1(C)Cc2c(sc(NC(=O)CCC(=O)O)c2C#N)CO1 (stereo not given) | 525 | -3.4% (inactive)
Cc1cc(C)n(CC(=O)c2ccccc2)c(=O)c1C#N | 470 | -3.8% (inactive)
COc1cccc(Cn2c(NCc3ccccn3)nc3c2c(=O)n(C)c(=O)n3C)c1 | 694 | -20.9% (inactive)
O=C(NCCCN1CCOCC1)C1(c2ccccc2)CCOCC1 | 610 | -2% (inactive)
O=C(NCc1ccco1)c1ccc(=O)[nH]n1 | 578 | 3.8% (inactive)
CC(NC(=O)CSc1nc2c(cc1C#N)CN(C)CC2)c1ccccc1 (stereo not given) | 739 | 5.9% (inactive)
COc1cccc(C(=O)OC2CCCN(C)C2)c1 (stereo not given) | 524 | 1.2% (inactive)
Cn1c(=O)[nH]c(=O)c2c1nc(N1CCN(c3cccc(Cl)c3)CC1)n2CCCc1ccccc1 | 620 | -6% (inactive)
CCOC(=O)c1[nH]c2ccc(OC)cc2c1NC(=O)CCN1CCCC(C)C1 (stereo not given) | 521 | -0.1% (inactive)
O=C(NCc1ccccc1)C1C(=O)N(Cc2ccccc2)C(=O)C1C1(O)CCCC1 (stereo not given) | 653 | -2.4% (inactive)
COC(=O)c1ccccc1NC(=O)C1COc2ccccc2O1 (stereo not given) | 655 | -10% (inactive)
CCOC(=O)c1[nH]c2ccccc2c1N=CN(CC)CC | 684 | 0.2% (inactive)

Experiment: endothelial E-selectin expression blockers – imaging, HUVEC, immunofluorescence, MLSMR starter and 10KST1 sets, primary screen (AID 487);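 as to inhibition: signal is fraction of cell area covered by stained E-selectin grains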;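 as to nuclei count: 100% = median nuclei count of all wells on the same plate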
Settings: HUVEC TNFalpha-induced E-selectin immunofluorescence imaging, at 2 µM; inhibition: stronger effect = higher value; nuclei count: measured here: cell number, toxicity

Compound | nuclei count | inhibition
Cc1cc(C)n(S(=O)(=O)/C=C/c2ccccc2)n1 | 150% | -329% (inactive)
N#Cc1nc(-c2ccc(F)cc2)oc1N1CCCC1 | 148% | 24.6% (inactive)
CCOC(=O)c1[nH]c2ccc(C)cc2c1N=CN(CC)CC | 174% | -97.9% (inactive)
Cn1c(NCCCO)nc2c1c(=O)n(Cc1ccccc1F)c(=O)n2C | 167% | -160% (inactive)
C=CCOc1ccc(/C(O)=C2/C(=O)C(=O)N(CCCN3CCOCC3)C2c2ccc(OC)cc2)cc1 (stereo not given) | 131% | -115% (inactive)
CCOc1ccc2c(c1)n([O-])c1c([n+]2=O)CCCC1 | 84.7% | -31.4% (inactive)
CCCC(=O)N1CCc2[nH]c3ccccc3c2C1 | 167% | 1.1% (inactive)
CCN(CC)c1nc(N2CCOCC2)c(C#N)c2c1CN(C)CC2 | 152% | -116% (inactive)
CN1C(=O)C2(c3ccccc31)C1CCCC=C1C(C#N)=C(N)C2(C#N)C#N (stereo not given) | 143% | -160% (inactive)
Cc1sc(-n2c(C)ccc2C)c(C#N)c1C | 144% | -11.7% (inactive)
CCN(CC)CCN1C(=O)C(O)=C(C(C)=O)C1c1ccc(OC)c(OC)c1 (stereo not given) | 182% | -202% (inactive)
CCOC(=O)C(C(=O)OCC)N(C#N)c1nc(SC)nc(N(C)C)n1 | 86.4% | 42.8% (inactive)
CCSc1nnc(NC(=O)C(C)(C(F)(F)F)C(F)(F)F)s1 | 183% | -107% (inactive)
CC(C)=CCC(C)(C)CNC(=O)NC1CCCCC1 | 147% | -143% (inactive)
CCCOC(=O)CSC1=C(C#N)C(c2ccc3c(c2)OCO3)CC(=O)N1 (stereo not given) | 161% | -91.1% (inactive)
COc1ccc(N2CC(=O)N(c3ccc(OC)c(OC)c3)CC2=O)cc1OC | 142% | -94.2% (inactive)
CCCCCCOc1ccc(C(=O)n2cnc(N)n2)cc1 | 174% | -26.7% (inactive)
CCSc1nc2sc3c(c2c2nnc(SCC(=O)NCc4ccco4)n12)CCCC3 | 178% | -12.4% (inactive)
C=CCc1cccc(CNc2nc3ccccc3n2C(C)C)c1O | 145% | 17.8% (inactive)
O=C(Nc1ccc(N2CCN(C(=O)c3ccccc3)CC2)c(Cl)c1)c1ccc(Br)o1 | 143% | -72.9% (inactive)

Compound | nuclei count | inhibition
COc1ccc(NC(=O)c2c(C)cc(=O)oc2C)c(OC)c1 | 111% | 11.9% (inactive)
Cc1c(C)[n+](=O)c2c(n1[O-])CCC2 | 103% | -51.7% (inactive)
COC(=O)CCc1c(C)[nH]c(=S)[nH]c1=O | 111% | -74.5% (inactive)
CCOC(=O)C1=C(N)n2c(s/c(=C\c3cccnc3)c2=O)=C(C(=O)OC)C1c1cccnc1 (stereo not given) | 110% | -129% (inactive)
COc1ccc(CNc2oc(COc3ccc(Cl)cc3)nc2C#N)cc1 | 164% | -33.3% (inactive)
CC1(C)Cc2[nH]c(=O)c(C#N)cc2CS1 | 149% | -93.7% (inactive)
COc1ccccc1C1CC(c2ccc(Cl)cc2)Nc2nc(N)nn21 (stereo not given) | 146% | -104% (inactive)
CCOC(=O)C(C)Oc1ccc2c(C)cc(=O)oc2c1C(C)=O (stereo not given) | 198% | -13.3% (inactive)
CCC1(C)Cc2c(sc(NC(=O)CCC(=O)O)c2C#N)CO1 (stereo not given) | 165% | -47% (inactive)
Cc1cc(C)n(CC(=O)c2ccccc2)c(=O)c1C#N | 157% | -112% (inactive)
COc1cccc(Cn2c(NCc3ccccn3)nc3c2c(=O)n(C)c(=O)n3C)c1 | 189% | -199% (inactive)
O=C(NCCCN1CCOCC1)C1(c2ccccc2)CCOCC1 | 91.3% | 14.3% (inactive)
O=C(NCc1ccco1)c1ccc(=O)[nH]n1 | 91.1% | -71.8% (inactive)
CC(NC(=O)CSc1nc2c(cc1C#N)CN(C)CC2)c1ccccc1 (stereo not given) | 170% | -3.5% (inactive)
COc1cccc(C(=O)OC2CCCN(C)C2)c1 (stereo not given) | 141% | -39.2% (inactive)
Cn1c(=O)[nH]c(=O)c2c1nc(N1CCN(c3cccc(Cl)c3)CC1)n2CCCc1ccccc1 | 104% | -19.3% (inactive)
CCOC(=O)c1[nH]c2ccc(OC)cc2c1NC(=O)CCN1CCCC(C)C1 (stereo not given) | 100% | 9.9% (inactive)
O=C(NCc1ccccc1)C1C(=O)N(Cc2ccccc2)C(=O)C1C1(O)CCCC1 (stereo not given) | 108% | -17.9% (inactive)
COC(=O)c1ccccc1NC(=O)C1COc2ccccc2O1 (stereo not given) | 169% | 1.5% (inactive)
CCOC(=O)c1[nH]c2ccccc2c1N=CN(CC)CC | 160% | -230% (inactive)
